Where “and” joins values, the source holds several entries; their conditions need not be identical. Equal values may be shown once. In all, about 16,000 compounds went through this assay and about 5,700 (36%) were called active. Not shown: some 24% with an inconclusive outcome. The call rests on the fitted dose curve; in most records, active means well fitted curve in the direction sought with a large enough effect; inconclusive means small, poorly fitted or top-dose-only effect, or effect the other way; inactive means no such curve, though single readings can be large or run the other way. This is one part of the list.
target: Cytochrome P450 1A2 (Homo sapiens) (UniProt P05177); test: Cytochrome panel assay with activity outcomes; details: recombinant CYP, pro-luciferin dealkylation, luminescence, p450-cyp1a2; series mostly up to 57.1 µM; activity, negative = inhibition: at the top concentration
On the % scale 0 is the no-effect control and ±100 the full control effect.

Sequence of Cytochrome P450 1A2 (Homo sapiens) (P05177 whole entry, looked up): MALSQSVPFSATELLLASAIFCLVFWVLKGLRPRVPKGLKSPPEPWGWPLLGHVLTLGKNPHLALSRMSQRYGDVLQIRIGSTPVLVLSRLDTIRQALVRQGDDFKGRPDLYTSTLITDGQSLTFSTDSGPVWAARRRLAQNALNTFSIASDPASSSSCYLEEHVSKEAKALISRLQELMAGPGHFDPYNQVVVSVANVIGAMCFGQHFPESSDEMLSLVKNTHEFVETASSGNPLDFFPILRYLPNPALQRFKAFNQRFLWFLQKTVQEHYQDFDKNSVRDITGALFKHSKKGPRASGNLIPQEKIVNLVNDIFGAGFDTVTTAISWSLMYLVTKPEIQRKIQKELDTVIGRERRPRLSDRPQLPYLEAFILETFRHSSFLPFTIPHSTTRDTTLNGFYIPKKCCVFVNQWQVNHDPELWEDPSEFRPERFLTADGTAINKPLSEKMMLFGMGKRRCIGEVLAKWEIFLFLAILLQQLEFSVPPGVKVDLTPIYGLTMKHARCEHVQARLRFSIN

| Compound | AC50 | activity, negative = inhibition |
| --- | --- | --- |
| Cn1c[n+](C)cc1C(O)c1ccccc1 (stereo not given) | – | 1.79% (inactive) |
| O=C(O)CCCc1ccc(N(CCCl)CCCl)cc1 | – | -10.6% [at 25.6 µM] (inactive) |
| CN1CCc2cccc(Cl)c2CC1 | – | -19.4% (inactive) |
| Cc1nccc2c1[nH]c1ccccc12 | 1.26 µM (active) and 631 nM (active) | – |
| COCOc1ccc(Br)cc1C(=O)/C=C\c1ccc2c(c1)OCO2 | – | -3.01% [at 11.4 µM] (inactive) |
| C[C@H](CCC(=O)O)[C@H]1CC[C@]2(C)[C@@H]3C(=O)C[C@H]4C(C)(C)[C@@H](O)CC[C@]4(C)[C@H]3C(=O)C[C@@]12C | – | -10.7% [at 11.4 µM] (inactive) |
| O=C1c2ccccc2-c2cc([N+](=O)[O-])c([N+](=O)[O-])cc21 | 251 nM (active) | – |
| Cc1ccc(N2C(=O)/C(=C/N3CCN(C(=O)c4ccco4)CC3)C(=O)NC2=S)cc1C | – | -23.4% (inactive) |
| [N-]=[N+]=NCC(=O)c1c[nH]c(=O)[nH]c1=O | – | 0.0946% [at 2.29 µM] (inactive) |
| CN1[C@@H]2CC[C@H]1CC(NC(=O)c1nn(C)c3ccccc13)C2 (stereo not given in full) | – | -10.6% (inactive) |
| O=C(Oc1ccccc1)N1CCC2(CC1)CN(C(c1ccccc1)c1ccccc1)C2 | – | -14.2% (inactive) |
| CCC(=O)Nc1ccc(N2CCN(CC)CC2)c(Cl)c1 | – | 5.31% (inactive) |
| c1ccc2c([C@@H]3CCN(CCN4CCOCC4)C3)c[nH]c2c1 | – | -9.42% [at 11.4 µM] (inactive) |
| CP(=O)(O)CCCN | – | -5.13% (inactive) |
| NC(N)=NCCN=C(N)N | – | -17.5% [at 11.4 µM] (inactive) |
| Cc1c2ccncc2c(C)c2c1[nH]c1ccccc12 | 20 nM (active) | – |
| COCC(=O)N1CCC2(CCCN(Cc3ccncc3)C2)CC1 | – | -9.26% (inactive) |
| CCN(CC)c1ncnc2c1ncn2[C@@H]1O[C@@H](COP(=O)(O)OP(=O)(O)C(Br)(Br)P(=O)(O)O)[C@H](O)[C@@H]1O | – | 2.91% (inactive) |
| N#C/C(=C\c1ccc(O)c(O)c1)C(N)=S | 12.6 µM (active) and 6.31 µM (active) | – |
| COc1cc(CNC(=O)CCCC/C=C\C(C)C)ccc1O | 1580 nM (active) | – |
| C[C@@H]1O[C@H](O[C@@H]2C=C3CC[C@H]4[C@@H](CC[C@]5(C)[C@@H](c6ccc(=O)oc6)CC[C@]45O)[C@@]3(C)CC2)[C@@H](O)[C@H](O)[C@@H]1O | – | -2.13% [at 25.6 µM] (inactive) |
| O=C(O)c1cc(N=Nc2ccc([As](=O)(O)O)cc2)ccc1O | – | -9.91% [at 11.4 µM] (inactive) |
| C/C(O)=C(/C#N)C(=O)Nc1cc(Br)ccc1Br | 2510 nM (active) | – |

| Compound | AC50 | activity, negative = inhibition |
| --- | --- | --- |
| CCCCn1c(O)c(C=NCCN2CCCCC2)c(=O)[nH]c1=O | – | -2.11% (inactive) |
| C=CCn1c(O)c(C(CC)=NC2CC2)c(=O)[nH]c1=O | 708 nM (active) | – |
| CN1[C@@H]2CC[C@H]1CC(O[C@@H](c1ccccc1)c1ccc(Cl)cc1)C2 (stereo not given in full) | – | -6.52% (inactive) |
| CN1C2CCC1CC(OC(=O)c1ccc(Cl)cc1)C2 (stereo not given) | – | 3.37% (inactive) |
| NC[C@@H](O)CSP(=O)(O)O | – | -2.54% [at 11.4 µM] (inactive) |
| CC[C@H](C(=O)[C@H](C)[C@H](O)[C@H](C)CCc1ccc(C)c(O)c1C(=O)O)[C@H]1O[C@](CC)([C@@H]2CC[C@@](O)(CC)[C@H](C)O2)C[C@H]1C | – | 1.36% [at 25.6 µM] (inactive) |
| CCCN1CCC[C@H](c2cccc(O)c2)C1 | inactive | – |
| CCCN(CCC)C(=O)Cc1c(-c2ccc(Cl)cc2)nc2c(Cl)cc(Cl)cn12 | – | -10.1% (inactive) |
| CN1CC[C@@]2(CCCN(C(=O)c3csnn3)C2)C1 | – | 7.43% (inactive) |
| C[C@@]12CC[C@H]3[C@@H](CCC4=C(O)C(=O)CC[C@]43C)[C@H]1CCC2=O | – | -8.41% (inactive) |
| C[N+]1(C)C2CC[C@H]1CC(OC(=O)[C@@H](CO)c1ccccc1)C2 (stereo not given in full) | – | 5.51% [at 11.4 µM] (inactive) |
| CCCCCCCCC(=O)NCc1ccc(O)c(OC)c1 | 12600 nM (active) | – |
| O=C(O)[C@@H]1C[C@H]1[C@@H](NP(=O)(c1ccccc1)c1ccccc1)c1ccccc1 | – | -1.59% (inactive) |
| NS(=O)(=O)c1ccc(-c2ccc([As](=O)(O)O)cc2)cc1 | – | -0.225% [at 11.4 µM] (inactive) |
| Cc1nc(-c2ccc(-c3ccc(C(=O)N4CCc5cc6c(cc54)C4(CCN(C)CC4)CO6)cc3)c(C)c2)no1 | – | 5.55% (inactive) |
| CC(=O)Nc1ccccc1C(=O)OCc1ccc(C(=O)c2ccccc2)cc1 | – | -26.4% (inactive) |
| c1ccc(CN2CCN(Cc3ccc4c(c3)OCCO4)CC2)cc1 | – | -22.8% (inactive) |
| CN1CCN(c2cc(N3CCCC3)c([N+](=O)[O-])cc2F)CC1 | 355 nM (active) | – |
| CNC(=O)Oc1ccc2c(c1)[C@@]1(C)CCN(C)[C@@H]1N2C | – | -6.82% [at 25.6 µM] (inactive) |
| Nc1ccc(CCN2CCN(c3cccc(C(F)(F)F)c3)CC2)cc1 | 10000 nM (active) | – |
| COc1ccc(NC(=O)N2CC[C@@]3(CCCN(C(=O)Oc4ccccc4)C3)C2)cc1 | – | -7.09% (inactive) |
| CN1C(=O)C(=Cc2ccccc2Oc2ccc(Cl)c(F)c2)C(=O)N(C)C1=O | 22400 nM (active) | – |

From PubChem BioAssay AID1851 (National Center for Advancing Translational Sciences (NCATS), 2009)
